# Laboratory results reported in PubChem BioAssay (NCATS).
# A number with no mark means an inactive call. Inconclusive results are not listed. Entries that show only a call come without a potency. A structure can be active in one record and inactive in another. Active and inactive are the calls of the source. Unless noted, the call rests on the fitted dose curve; in most records, active means well fitted curve in the direction sought with a large enough effect; inconclusive means small, poorly fitted or top-dose-only effect, or another doubt; inactive means no such curve, though single readings can be large; an effect the other way counts as inactive or inconclusive.
# How the values were obtained:
# [1] = target: Voltage-gated inwardly rectifying potassium channel KCNH2 (Homo sapiens) (UniProt Q12809); test: qHTS Assay for Small Molecule Inhibitors of the Human hERG Channel Activity (AID 588834);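 further: lower thallium flux fluorescence means stronger hERG block; nearly all actives have a fitted effect of over 50% in size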; further: potency means the concentration at half of the fitted maximal effect
# Sequence of Voltage-gated inwardly rectifying potassium channel KCNH2 (Homo sapiens) (Q12809 whole entry, looked up): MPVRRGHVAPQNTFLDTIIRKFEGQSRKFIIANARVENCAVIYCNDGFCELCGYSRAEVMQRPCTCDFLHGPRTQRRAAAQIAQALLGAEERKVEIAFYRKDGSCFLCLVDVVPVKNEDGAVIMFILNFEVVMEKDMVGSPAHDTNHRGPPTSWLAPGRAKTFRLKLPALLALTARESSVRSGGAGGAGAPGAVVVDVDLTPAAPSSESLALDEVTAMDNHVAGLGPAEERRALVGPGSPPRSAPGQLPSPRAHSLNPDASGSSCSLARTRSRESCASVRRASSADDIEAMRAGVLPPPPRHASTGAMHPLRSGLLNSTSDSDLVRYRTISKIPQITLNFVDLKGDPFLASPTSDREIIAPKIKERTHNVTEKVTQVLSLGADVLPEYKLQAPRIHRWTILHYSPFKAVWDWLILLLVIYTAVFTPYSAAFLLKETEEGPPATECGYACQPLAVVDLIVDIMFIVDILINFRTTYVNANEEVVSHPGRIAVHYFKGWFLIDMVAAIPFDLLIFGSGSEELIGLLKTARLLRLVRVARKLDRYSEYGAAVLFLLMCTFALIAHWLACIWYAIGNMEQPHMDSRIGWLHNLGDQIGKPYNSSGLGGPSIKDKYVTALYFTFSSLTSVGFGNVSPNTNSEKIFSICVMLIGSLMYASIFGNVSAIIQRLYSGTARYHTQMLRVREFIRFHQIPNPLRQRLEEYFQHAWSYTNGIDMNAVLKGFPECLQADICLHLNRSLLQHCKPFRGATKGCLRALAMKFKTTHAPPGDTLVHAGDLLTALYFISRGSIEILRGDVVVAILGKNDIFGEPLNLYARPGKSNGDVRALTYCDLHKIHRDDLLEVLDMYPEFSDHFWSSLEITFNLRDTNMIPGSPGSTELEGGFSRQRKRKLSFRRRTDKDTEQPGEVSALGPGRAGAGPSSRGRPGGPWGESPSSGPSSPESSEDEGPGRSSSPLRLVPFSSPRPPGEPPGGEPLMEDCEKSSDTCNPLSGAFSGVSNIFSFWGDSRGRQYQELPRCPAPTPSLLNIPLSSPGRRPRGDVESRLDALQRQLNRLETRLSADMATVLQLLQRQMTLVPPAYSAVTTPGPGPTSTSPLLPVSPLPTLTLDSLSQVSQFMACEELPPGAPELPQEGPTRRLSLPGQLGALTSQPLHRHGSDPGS
# In short: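 Measured: FluxOR fluorescence after thallium stimulation in U2OS cells transduced with hERG by baculovirus. Compounds pre-incubated around 10 min; medium Opti-MEM with 2% FCS. AC50 from Hill equation.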
# [2] = target: Luciferin 4-monooxygenase (Photinus pyralis) (UniProt P08659); test: Biochemical firefly luciferase enzyme assay for NPC (AID 624030);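 further: purified P. pyralis luciferase at 10 nM with luciferin and ATP substrate; series mostly up to about 59 µM; nearly all actives have a fitted effect of over 70% in size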
# Sequence of Luciferin 4-monooxygenase (Photinus pyralis) (P08659 whole entry, looked up): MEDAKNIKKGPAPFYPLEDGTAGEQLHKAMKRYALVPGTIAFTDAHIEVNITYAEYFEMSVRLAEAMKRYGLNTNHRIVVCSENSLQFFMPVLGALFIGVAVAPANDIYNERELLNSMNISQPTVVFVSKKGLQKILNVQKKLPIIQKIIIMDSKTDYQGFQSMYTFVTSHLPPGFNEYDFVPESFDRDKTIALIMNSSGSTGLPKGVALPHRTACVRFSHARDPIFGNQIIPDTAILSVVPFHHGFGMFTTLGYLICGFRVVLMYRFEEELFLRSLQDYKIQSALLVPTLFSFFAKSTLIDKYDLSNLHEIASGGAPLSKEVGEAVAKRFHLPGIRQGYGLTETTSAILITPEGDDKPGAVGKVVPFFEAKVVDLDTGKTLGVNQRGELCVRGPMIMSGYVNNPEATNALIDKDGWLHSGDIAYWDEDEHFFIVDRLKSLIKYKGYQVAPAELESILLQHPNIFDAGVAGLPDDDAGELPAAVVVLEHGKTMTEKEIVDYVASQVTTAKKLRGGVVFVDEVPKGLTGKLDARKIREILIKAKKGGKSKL
# In short: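 Counter-screen for direct inhibition of the luciferase enzyme by approved-drug library compounds, run at 10 nM enzyme in 50 mM Tris acetate (final). Luminescence was read within 5 min of enzyme-buffer addition and normalized to PTC124 versus DMSO (0%).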
# [3] = S16 Schwann cell PMP22 intronic element firefly luciferase assay (AID 624032); further: nearly all actives have a fitted effect of over 30% in size; further: potency means the concentration at half of the fitted maximal effect
# In short: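 Rat S16 Schwann cells stably carrying a PMP22 intronic element-driven Fluc reporter were seeded overnight, then exposed to compounds for 24 h at 37 °C. Luminescence was normalized to PTC124 (positive control) and DMSO (0% activity).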
# [4] = S16 Schwann cell PMP22 intronic element beta-lactamase assay (AID 624044; calls by dose curve; further: nearly all actives have a fitted effect of over 15% in size; further: potency means the concentration at half of the fitted maximal effect)
# In short: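 Rat S16 Schwann cells with beta-Lac driven by a PMP22 intronic element, compound-treated 24 h at 37 °C. LiveBLAzer FRET B/G read: 460 nm normalized to potassium clavulanate vs DMSO; 535 nm FRET as viability; concentration-effect curves classified.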
# [5] = S16 Schwann cell viability assay (CellTiter-Glo assay) (AID 624031); further: nearly all actives have a fitted effect of over 70% in size; further: potency means the concentration at half of the fitted maximal effect
# In short: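 Rat S16 Schwann cells without reporter constructs received compound or DMSO for 24 h at 37 °C under 5% CO2. Cellular ATP was then quantified by CellTiter-Glo luminescence, with vehicle wells defined as 0% activity and cell-free wells as reference.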
# [6] = target: Glutaminase kidney isoform, mitochondrial (Homo sapiens) (UniProt O94925); test: qHTS for Inhibitors of Glutaminase (GLS): LOPAC Validation (AID 624146);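 further: glutamate product detected by oxidase and peroxidase coupled Amplex red fluorescence gain; series mostly up to about 46 µM; nearly all actives have a fitted effect of over 60% in size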
# Sequence of Glutaminase kidney isoform, mitochondrial (Homo sapiens) (O94925 whole entry, looked up, canonical isoform): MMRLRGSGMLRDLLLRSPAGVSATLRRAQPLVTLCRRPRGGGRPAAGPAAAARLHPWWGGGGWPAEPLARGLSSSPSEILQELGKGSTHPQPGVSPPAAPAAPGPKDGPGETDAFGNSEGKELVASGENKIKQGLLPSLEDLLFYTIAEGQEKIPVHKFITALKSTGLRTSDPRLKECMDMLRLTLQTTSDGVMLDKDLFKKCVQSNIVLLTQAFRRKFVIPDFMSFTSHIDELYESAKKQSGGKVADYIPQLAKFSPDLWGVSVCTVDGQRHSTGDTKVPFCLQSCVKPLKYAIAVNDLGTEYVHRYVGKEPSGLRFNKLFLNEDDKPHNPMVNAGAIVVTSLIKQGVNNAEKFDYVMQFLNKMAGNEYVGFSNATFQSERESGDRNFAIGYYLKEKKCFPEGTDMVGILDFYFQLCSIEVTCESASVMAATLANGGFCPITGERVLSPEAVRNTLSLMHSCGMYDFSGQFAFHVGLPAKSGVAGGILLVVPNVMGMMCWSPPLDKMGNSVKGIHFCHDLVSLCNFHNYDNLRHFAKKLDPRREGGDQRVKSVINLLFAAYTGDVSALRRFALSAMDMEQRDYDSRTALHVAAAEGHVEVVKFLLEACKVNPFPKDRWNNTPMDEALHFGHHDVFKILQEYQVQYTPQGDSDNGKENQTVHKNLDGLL
# In short: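 Enzyme dispensed in phosphate buffer (45 mM, pH 8.2, 0.02% Tween-20), compounds pinned in, then 1 mM L-glutamine solution and the glutamate oxidase–HRP–Amplex Red mix added; fluorescence read immediately and again after 30 min at room temperature.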
# [7] = qHTS of Trypanosoma Brucei Inhibitors: LOPAC Validation (AID 624147)
# In short: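 ADP (130 uM final) triggers the TbPYK reaction after compound addition; incubation is 45 min at room temperature. Kinase-Glo Plus is then added and luminescence imaged. Normalized data are fitted to concentration-effect curves.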
# [8] = target: Glucagon-like peptide 1 receptor (Homo sapiens) (UniProt P43220); test: qHTS of GLP-1 Receptor Agonists: LOPAC Validation (AID 624148);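 further: higher luminescence signal means agonism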
# Sequence of Glucagon-like peptide 1 receptor (Homo sapiens) (P43220 whole entry, looked up): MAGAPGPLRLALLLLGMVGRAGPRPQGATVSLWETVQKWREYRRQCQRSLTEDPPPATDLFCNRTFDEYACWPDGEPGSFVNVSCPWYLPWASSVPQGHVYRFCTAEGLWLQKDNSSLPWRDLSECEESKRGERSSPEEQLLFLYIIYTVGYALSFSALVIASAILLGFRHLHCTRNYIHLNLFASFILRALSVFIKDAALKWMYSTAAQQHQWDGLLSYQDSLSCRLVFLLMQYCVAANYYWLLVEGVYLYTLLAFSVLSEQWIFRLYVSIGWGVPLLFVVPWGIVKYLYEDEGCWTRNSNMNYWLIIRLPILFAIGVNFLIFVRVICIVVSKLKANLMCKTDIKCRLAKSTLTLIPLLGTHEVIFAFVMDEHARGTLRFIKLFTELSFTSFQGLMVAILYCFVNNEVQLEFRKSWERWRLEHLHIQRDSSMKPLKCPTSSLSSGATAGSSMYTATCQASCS
# In short: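 HEK293 cells stably co-expressing a cAMP-responsive luciferase reporter and a hypersensitive GLP-1R were plated 12 h at 37 °C and exposed to compounds for 4-6 hr at 37 °C, 5% CO2. Luminescence was read 12 min after adding detection reagent.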
# [9] = qHTS of Nrf2 Activators: LOPAC Validation (AID 624149)
# In short: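 Luminescence read-out of ARE-luciferase activation: AREc32_Fluc cells treated with compounds for 24 hr at 37 deg C, then lysed with Steady-Glo for 30 min at room temperature before reading.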
# [10] = HTS Assay for Allosteric Antagonists of the Human D2 Dopamine Receptor: Hit Validation in HTRF (AID 624455);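 further: stable D1 dopamine receptor cell line scored for blocking the D1 response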
# In short: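 First, antagonism was screened by calcium flux in a force-coupled, inducible Hek293 Trex D2 line challenged with EC80 dopamine. Hits then went into an HTRF assay in cells stably expressing D1, testing inhibition of the D1 response.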
# [11] = target: Tumor necrosis factor (Homo sapiens) (UniProt P01375); test: qHTS assay to identify small molecules that stimulate Tumor Necrosis Factor-alpha (TNF-alpha) secretion (AID 651757; active means well fitted curve in the direction sought with a large enough effect in the signal ratio; the % refers to the signal ratio)
# Sequence of Tumor necrosis factor (Homo sapiens) (P01375 whole entry, looked up): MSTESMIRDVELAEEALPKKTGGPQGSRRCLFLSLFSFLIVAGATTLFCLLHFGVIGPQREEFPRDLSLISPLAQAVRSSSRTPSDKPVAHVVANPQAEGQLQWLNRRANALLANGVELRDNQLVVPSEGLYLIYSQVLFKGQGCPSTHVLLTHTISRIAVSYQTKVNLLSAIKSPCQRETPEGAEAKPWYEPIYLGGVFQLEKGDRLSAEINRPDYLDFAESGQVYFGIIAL
# In short: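 Read-out is HTRF, a TR-FRET sandwich of cryptate- and XL665-labeled anti-TNF-alpha antibodies detecting cytokine secreted by THP-1 cells. Cells had been incubated with test compounds at 37 C for 17 hrs beforehand.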
# [12] = qHTS assay for small molecule activators of the nuclear factor-kappa B (NF-kB) signaling pathway (AID 651749; active means well fitted activation curve with a large enough effect in the signal ratio; the % refers to the signal ratio; further: series mostly up to about 77 µM); details: NF-kB-bla ME-180 cells, beta-lactamase FRET ratio, 16 h; active compounds read high
# In short: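 Screening used 2,000 ME-180 reporter cells per well exposed to pinned compound (23 nL) or DMSO; after 16 hr at 37C, beta-lactamase expression under NF-kB control was assessed through FRET.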
# [13] = qHTS assay for small molecule disruptors of the mitochondrial membrane potential - 1 hr assay (AID 651754; calls by dose curve; further: nearly all actives have a fitted effect of over 35% in size)
# In short: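 HepG2, 2,000 cells/well, overnight attachment; cpd or DMSO 1 hr, 37C/5% CO2; Mito-MPS dye 30 min, 37C; fluorescence monomer (490/535) and aggregate (540/590).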
# [14] = qHTS assay for small molecule disruptors of the mitochondrial membrane potential - 5 hr assay (AID 651755; calls by dose curve; further: nearly all actives have a fitted effect of over 40% in size)
# In short: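 HepG2 cells, attached overnight at 37C, were exposed to compound or DMSO for 5 hr at 37C, 5% CO2. Mito-MPS dye was then added for 30 min, and fluorescence read at 490/535 nm (monomers) and 540/590 nm (aggregates).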
smiles,measurement,setting,value
NC(=S)N/N=C/c1cccnc1,Potency,[1],inactive
same,Potency,[2],inactive
same,Potency,[3],inactive
same,Potency,[4],inactive
CO[C@]12C[C@@H](COC(=O)c3cncc(Br)c3)CN(C)[C@@H]1Cc1cn(C)c3cccc2c13,Potency,[1],0.398 µM (active)
same,Potency,[2],inactive
same,Potency,[3],inactive
same,Potency,[4],inactive
C#C[C@]1(OC(C)=O)CC[C@H]2[C@@H]3CCC4=C/C(=N/O)CC[C@@H]4[C@H]3CC[C@@]21CC,Potency,[1],inactive
same,Potency,[2],inactive
same,Potency,[3],8.09 µM (active)
CN(Cc1ccc(C(C)(C)C)cc1)Cc1cccc2ccccc12,Potency,[1],7.94 µM (active)
same,Potency,[2],inactive
same,Potency,[3],inactive
same,Potency,[4],inactive
Cc1ccc(-c2ncc(Cl)cc2-c2ccc(S(C)(=O)=O)cc2)cn1,Potency,[1],inactive
same,Potency,[2],inactive
same,Potency,[5],inactive
same,Potency,[4],inactive
CC[C@H](c1ccc(O)cc1)[C@@H](CC)c1ccc(O)cc1,Potency,[1],inactive
same,Potency,[2],inactive
same,Potency,[5],inactive
same,Potency,[4],inactive
Cl/C(=C\n1cncn1)c1ccc(Cl)cc1Cl,Potency,[1],inactive
same,Potency,[2],inactive
same,Potency,[3],inactive
N/C(=N\N=C\c1ccc(Cl)cc1)N/N=C/c1ccc(Cl)cc1,Potency,[1],3.55 µM (active)
same,Potency,[5],inactive
same,Potency,[3],inactive
same,Potency,[4],inactive
CC(C)(C)NC[C@H](O)COc1nsnc1N1CCOCC1,Potency,[1],inactive
same,Potency,[2],inactive
same,Potency,[5],inactive
same,Potency,[3],inactive
same,outcome,[6],inactive
same,outcome,[7],inactive
same,outcome,[8],inactive
same,outcome,[9],inactive
same,outcome,[10],inactive
Oc1ccc(Cl)cc1Cc1cc(Cl)ccc1O,Potency,[1],28.2 µM (active)
same,Potency,[2],inactive
same,Potency,[5],inactive
same,Potency,[3],inactive
same,Potency,[4],inactive
same,outcome,[11],inactive
CCOc1cc(OCC)c(C(=O)CCC(=O)O)cc1OCC,Potency,[1],inactive
same,Potency,[5],inactive
Cc1c(-c2ccccc2)oc2c(C(=O)OCCN3CCCCC3)cccc2c1=O,Potency,[1],inactive
same,Potency,[2],inactive
same,Potency,[5],inactive
same,Potency,[4],inactive
NCc1ccccc1Sc1ccccc1CO,Potency,[1],inactive
same,Potency,[2],inactive
same,Potency,[3],inactive
same,Potency,[4],inactive
CC(C)NCC(O)c1ccc2ccccc2c1 (stereo unspecified),Potency,[1],inactive
same,Potency,[2],inactive
same,Potency,[3],inactive
O=C(NCCc1c[nH]c2ccccc12)c1cccnc1,Potency,[1],inactive
same,Potency,[5],inactive
same,Potency,[3],inactive
same,Potency,[4],inactive
CCN(CC)CCOc1ccccc1C(=O)CCc1ccccc1,Potency,[1],1.12 µM (active)
same,Potency,[2],inactive
same,Potency,[3],inactive
same,Potency,[4],inactive
CN1CCC[C@@H]1CCO[C@](C)(c1ccccc1)c1ccc(Cl)cc1,Potency,[2],inactive
same,Potency,[3],inactive
Cc1cc2c(OCC(CNC(C)(C)C)OC(=O)c3ccccc3)cccc2[nH]1 (stereo unspecified),Potency,[2],inactive
same,Potency,[5],inactive
same,Potency,[3],18.1 µM (active)
same,Potency,[4],inactive
CCNC(=O)/C=C/c1cccc(Br)c1,Potency,[1],inactive
same,Potency,[3],inactive
CN1CCc2cccc3c2[C@H]1Cc1ccc(O)c(O)c1-3,Potency,[3],14.4 µM (active)
same,Potency,[4],inactive
FC(F)(F)C(F)(F)C(F)(F)C(F)(F)C(F)(F)C(F)(F)C(F)(F)C(F)(F)Br,Potency,[2],inactive
same,Potency,[5],inactive
same,Potency,[3],inactive
same,Potency,[4],inactive
CCc1oc2ccccc2c1C(=O)c1cc(I)c(O)c(I)c1,Potency,[1],inactive
same,Potency,[5],inactive
same,Potency,[4],inactive
CCCCCN=C(N)N/N=C/c1c[nH]c2ccc(OC)cc12,Potency,[2],inactive
same,Potency,[5],inactive
same,Potency,[3],inactive
same,Potency,[4],inactive
CCN(CC)CCNc1ccc(CO)c2sc3ccccc3c(=O)c12,Potency,[2],inactive
same,Potency,[5],inactive
same,Potency,[3],1.61 µM (active)
same,Potency,[4],11.2 µM (active)
CCN(CC)CCNC(=O)c1cc(Br)c(N)cc1OC,Potency,[2],inactive
same,Potency,[5],inactive
C=C[C@H]1CN2CC[C@H]1C[C@@H]2[C@@H](O)c1ccnc2ccc(OC)cc12,activation,[12],-0.176%
same,Potency,[13],inactive
same,Potency,[14],inactive
same,outcome,[11],inactive
CN(C)CCC[C@@]1(c2ccc(F)cc2)OCc2cc(C#N)ccc21,Potency,[2],inactive
same,Potency,[5],inactive
same,Potency,[3],inactive
NC(=O)n1c(O)c(C(=O)c2cccs2)c2cc(Cl)ccc21,Potency,[1],inactive
same,Potency,[4],inactive
CN1CCN(C2=Nc3ccccc3Sc3ccc(Cl)cc32)CC1,Potency,[1],14.1 µM (active)
same,Potency,[3],inactive
CCOC(=O)[C@@](C)(N)Cc1ccc(O)c(O)c1,Potency,[2],inactive
C=C[C@H]1CN2CC[C@H]1C[C@H]2[C@H](O)c1ccnc2ccc(OC)cc12,Potency,[2],inactive
CCOC(=O)c1c(N)sc2c1CCN(Cc1ccccc1)C2,Potency,[2],inactive
same,Potency,[5],inactive
same,Potency,[3],36.1 µM (active)
CN(C)CCN1C(=O)c2ccccc2N(C)c2ccccc21,Potency,[2],inactive
same,Potency,[5],inactive
same,Potency,[3],inactive
Cc1ccc(O)c([C@H](CCN(C(C)C)C(C)C)c2ccccc2)c1,Potency,[2],inactive
same,Potency,[5],inactive
same,Potency,[3],inactive
same,Potency,[4],inactive
CN1CCN(C2=Nc3cc(F)ccc3Cc3ccccc32)CC1,Potency,[2],inactive
same,Potency,[5],inactive
same,Potency,[3],inactive
same,Potency,[4],inactive
C[N+]1(C)CCC(=C(c2ccccc2)c2ccccc2)CC1,Potency,[2],inactive
same,Potency,[5],inactive
same,Potency,[3],inactive
CCCCC(CC)COC(=O)/C=C/c1ccc(OC)cc1 (stereo unspecified),Potency,[2],inactive
same,Potency,[5],inactive
same,Potency,[3],inactive
same,Potency,[4],inactive
OCCOCCN1CCN(C2=Nc3ccccc3Sc3ccccc32)CC1,Potency,[2],inactive
same,Potency,[5],inactive
same,Potency,[3],inactive
same,Potency,[4],inactive
CCCCCCCCCCCCOCCOCCOCCOCCOCCOCCOCCOCCOCCO,Potency,[2],inactive
Oc1ccccc1C=NCc1ccccc1,Potency,[2],inactive
same,Potency,[5],inactive
same,Potency,[3],inactive
O[C@@H](c1cc(C(F)(F)F)nc2c(C(F)(F)F)cccc12)[C@H]1CCCCN1,Potency,[2],inactive
same,Potency,[5],28.7 µM (active)
same,Potency,[3],36.1 µM (active)
C[N+]1(CC2COC(c3ccccc3)(C3CCCCC3)O2)CCCCC1 (stereo unspecified),Potency,[2],inactive
same,Potency,[5],inactive
same,Potency,[4],inactive
Cc1cc(CC(=O)O)c(C)n1-c1ccc(Cl)cc1,Potency,[2],inactive
same,Potency,[3],inactive
O=C(CCCN1CC=C(n2c(=O)[nH]c3ccccc32)CC1)c1ccc(F)cc1,Potency,[2],inactive
same,Potency,[5],inactive
same,Potency,[3],inactive
